The whole screen tested about 2,400 compounds, of which about 1,900 (79%) were called active. So high a share suggests a set chosen from earlier hits. Not all results are given here. A number with no mark means an inactive call.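 The calls were made as follows: active = inhibition above the mean of all tested compounds plus 3 SD (cut at about 3% in these data); inactive = the rest.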
Assay: SF-1 AF-2 mutant transactivation artefacts – cell-based, luminescence, counter-screen for DAX1 inhibitor project (AID 652136);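 also: 0% = DAX-1 transfected cells with DMSO and 100% = cells without DAX-1 with DMSO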
Conditions: HEK293 StAR-luciferase, SF-1 AF2 mutant, at 6.8 µM, active compounds read high

Row | SMILES | inhibition
1 | CCN(c1ccccc1)S(=O)(=O)c1ccc(OCC(=O)N2CCCC2)cc1 | 1.13%
2 | CCOC(=O)c1c(S(=O)(=O)Nc2ccc(CN3CCC(C)CC3)cc2)c(C)n(C)c1C | 1.43%
3 | COC(=O)c1sc(NC(=O)c2ccc(OC)cc2OC)nc1C | 3.15% (active)
4 | C(=N\Nc1ccc2ccccc2n1)/c1ccc2c(c1)OCO2 | 2.84%
5 | CC(C)c1ccc(Nc2ncccc2C#N)cc1 | 5.42% (active)
6 | CCCNC(=O)C1CC(=O)N(c2ccc(OCc3ccccc3)cc2)C1 (stereo not drawn) | 4.36% (active)
7 | COc1ccc(-c2csc(-c3cccs3)n2)cc1OC | 5.61% (active)
8 | O=C(Nc1ncccc1O)c1ccc(S(=O)(=O)N2CCCCCC2)cc1 | 2.43%
9 | O=C(CSc1cccc[n+]1[O-])c1ccc(-c2ccccc2)cc1 | 1.01%
10 | CC(Oc1ccccc1[N+](=O)[O-])C(=O)N/N=C/c1ccoc1 (stereo not drawn) | -0.59%
11 | O=C(c1cnn2ccccc12)N1CCc2ccccc21 | 6.23% (active)
12 | O=C(CCc1ccccc1)Nc1ncc([N+](=O)[O-])s1 | 1.92%
13 | Cn1ccnc1SCC(=O)Nc1ccc2c(c1)OCCO2 | 5.39% (active)
14 | O=C(NCC1CCCO1)c1cc2c(s1)CCCC2 (stereo not drawn) | 4.63% (active)
15 | O=C(Nc1ccccc1)Nc1nc2ccccc2s1 | 10.3% (active)
16 | CCOc1ccc(S(=O)(=O)Nc2cccc(C(=O)NCC3(N4CCCCC4)CCCCC3)c2)cc1 | 5.11% (active)
17 | CC[C@]1(O)C[C@@H]2CN(CCc3c([nH]c4ccccc34)[C@@](C(=O)OC)(c3cc4c(cc3OC)N(C)[C@H]3[C@@](O)(C(=O)OC)[C@H](OC(C)=O)[C@]5(CC)C=CCN6CC[C@]43[C@@H]65)C2)C1 | -6.49%
18 | COc1ccccc1Cc1c(-c2ccc(F)cc2)nc2ccc(C)cn12 | 3.36% (active)
19 | O=C(c1cc(-c2cccs2)on1)N1CCCCC1 | 4.85% (active)
20 | O=C(c1cnn(-c2ccc(Cl)cc2)c1)c1ccccc1O | 7.41% (active)
21 | CCc1ccc(NC2Nc3cc(C)nn3S2)cc1 (stereo not drawn) | 5.97% (active)
22 | CC(=O)Nc1cccc(C(=O)OCC(=O)c2ccc3c(c2)OCO3)c1 | 5.14% (active)
23 | c1ccc(Cc2c(-c3ccco3)nc3c4ccccc4ccn23)cc1 | 8.27% (active)
24 | O=C(N/N=C\C1CC=CCC1)c1ccc(Br)o1 (stereo not drawn) | 0.2%
25 | O=C1C(C=NCC2CCCO2)=C(O)c2ccccc21 (stereo not drawn) | 4.34% (active)
26 | O=C(Nc1ncccc1O)c1ccc(C(=O)c2ccccc2)cc1 | 35.8% (active)
27 | O=C(Nc1ccc2c(c1)CCC2)c1ccc(Br)s1 | 5.35% (active)
28 | O=C(NCCOc1ccccc1)c1ccccc1F | 6.6% (active)
